Assay results as given in ChEMBL document CHEMBL3988442, “University of Dundee, Small-Polar-MMV Screening Library” (2021).
For some assays here: Measured potencies and affinities stand elsewhere.

Legend:
Design in all cases: scale not given: direction of the effect not stated beside the values
[1] = target: Protein translocase subunit SecA (Escherichia coli (strain K12)) (UniProt P10408); test: Assay to Identify E. coli SecA ATPase Inhibitors; type: functional; conditions: 30 µM
[2] = target: T1, Ubiquitin-activating enzyme e1, putative (Leishmania donovani (strain BPK282A1)) (UniProt E9BSI1); test: Leishmania donovani Ubiquitin Activating Enzyme (LdE1); type: functional; conditions: 30 µM
T1 sequence (whole entry): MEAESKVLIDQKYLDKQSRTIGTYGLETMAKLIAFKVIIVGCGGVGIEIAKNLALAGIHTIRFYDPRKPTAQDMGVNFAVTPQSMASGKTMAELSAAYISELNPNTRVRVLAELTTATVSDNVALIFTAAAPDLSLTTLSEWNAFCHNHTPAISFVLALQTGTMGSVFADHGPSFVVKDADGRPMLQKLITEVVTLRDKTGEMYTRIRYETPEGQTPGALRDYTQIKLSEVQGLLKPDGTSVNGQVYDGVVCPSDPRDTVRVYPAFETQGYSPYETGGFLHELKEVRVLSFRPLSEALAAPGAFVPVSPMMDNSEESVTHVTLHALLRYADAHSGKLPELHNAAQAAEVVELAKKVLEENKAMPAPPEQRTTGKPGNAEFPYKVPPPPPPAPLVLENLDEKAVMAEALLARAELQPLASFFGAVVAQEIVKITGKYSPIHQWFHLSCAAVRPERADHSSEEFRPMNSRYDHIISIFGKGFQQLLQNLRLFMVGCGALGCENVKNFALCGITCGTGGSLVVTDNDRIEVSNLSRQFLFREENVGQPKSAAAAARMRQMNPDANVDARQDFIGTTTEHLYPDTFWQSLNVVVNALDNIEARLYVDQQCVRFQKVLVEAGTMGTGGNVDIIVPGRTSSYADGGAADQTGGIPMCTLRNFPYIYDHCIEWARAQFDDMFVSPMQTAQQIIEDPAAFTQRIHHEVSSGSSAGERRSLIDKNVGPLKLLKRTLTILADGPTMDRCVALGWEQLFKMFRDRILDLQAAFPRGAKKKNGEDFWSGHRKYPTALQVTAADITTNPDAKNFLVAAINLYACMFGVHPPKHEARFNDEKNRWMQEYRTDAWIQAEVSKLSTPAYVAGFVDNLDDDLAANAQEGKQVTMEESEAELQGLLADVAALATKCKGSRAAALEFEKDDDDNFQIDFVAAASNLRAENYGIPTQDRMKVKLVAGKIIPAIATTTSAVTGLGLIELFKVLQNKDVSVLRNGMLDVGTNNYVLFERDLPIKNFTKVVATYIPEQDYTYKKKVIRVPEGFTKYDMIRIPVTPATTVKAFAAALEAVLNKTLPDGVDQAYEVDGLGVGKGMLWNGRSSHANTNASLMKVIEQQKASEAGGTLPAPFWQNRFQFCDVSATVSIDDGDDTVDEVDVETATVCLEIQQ

[3] = target: AMP-activated protein kinase, AMPK (Homo sapiens) (UniProt P54646+O43741+P54619+Q9UGJ0+Q9Y478+Q13131+Q9UGI9); test: AMP-dependent Kinase enzyme assay. An in vitro enzyme assay that detects ADP turnover that is directly proportional to AMPK activity. This uses naive AMPK that is activated during the assay with MK-8722; type: functional; conditions: 30 µM
[4] = target: Sialic acid-binding Ig-like lectin 9 (Homo sapiens) (UniProt Q9Y336); test: Hs-Siglec9 ALPHAscreen SOP 20170721; conditions: 10 µM
Chain of Sialic acid-binding Ig-like lectin 9 (Homo sapiens) (Q9Y336 whole entry): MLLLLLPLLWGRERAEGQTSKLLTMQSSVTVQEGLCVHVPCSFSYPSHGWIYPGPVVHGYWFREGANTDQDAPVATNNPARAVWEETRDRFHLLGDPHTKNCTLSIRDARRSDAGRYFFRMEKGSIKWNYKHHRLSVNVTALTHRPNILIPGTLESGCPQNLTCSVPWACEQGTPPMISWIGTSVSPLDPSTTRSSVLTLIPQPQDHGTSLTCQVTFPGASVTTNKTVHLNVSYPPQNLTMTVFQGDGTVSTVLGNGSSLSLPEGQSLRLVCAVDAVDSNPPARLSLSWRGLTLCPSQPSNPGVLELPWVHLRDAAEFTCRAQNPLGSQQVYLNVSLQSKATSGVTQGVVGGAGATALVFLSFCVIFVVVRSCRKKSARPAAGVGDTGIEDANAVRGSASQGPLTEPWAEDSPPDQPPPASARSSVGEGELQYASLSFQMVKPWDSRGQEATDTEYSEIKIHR

Trypanosoma cruzi = test: Trypanosoma cruzi phosphomannomutase and mannose-1-phosphate guanylyltransferase assay; type: functional; conditions: 10 µM
[5] = target: T2, Arginase-2, mitochondrial (Homo sapiens) (UniProt P78540); test: in vitro enzyme assay to detect the production of urea directly proportional to the activity of Arginase II; type: functional; conditions: 33.3 µM; also: in the data most compounds retested in dose-response had high values
T2 sequence (whole entry): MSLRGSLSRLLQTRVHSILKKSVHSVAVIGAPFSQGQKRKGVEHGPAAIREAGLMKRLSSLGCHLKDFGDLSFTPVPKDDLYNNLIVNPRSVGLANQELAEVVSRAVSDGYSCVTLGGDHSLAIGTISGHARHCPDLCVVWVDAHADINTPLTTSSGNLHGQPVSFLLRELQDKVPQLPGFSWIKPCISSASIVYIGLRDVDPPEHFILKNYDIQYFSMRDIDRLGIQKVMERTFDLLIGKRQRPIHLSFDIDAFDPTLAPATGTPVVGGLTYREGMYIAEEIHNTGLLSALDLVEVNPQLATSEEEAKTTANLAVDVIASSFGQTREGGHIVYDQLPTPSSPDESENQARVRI

[6] = target: T3, Proteasome subunit beta (Trypanosoma cruzi) (UniProt O96673); test: Trypanosoma cruzi proteasome chymotrypsin-like activity (TcProtChymo) assay.; also: in the data most compounds retested in dose-response had high values; type: functional; conditions: 9.37 µM
T3 sequence (whole entry): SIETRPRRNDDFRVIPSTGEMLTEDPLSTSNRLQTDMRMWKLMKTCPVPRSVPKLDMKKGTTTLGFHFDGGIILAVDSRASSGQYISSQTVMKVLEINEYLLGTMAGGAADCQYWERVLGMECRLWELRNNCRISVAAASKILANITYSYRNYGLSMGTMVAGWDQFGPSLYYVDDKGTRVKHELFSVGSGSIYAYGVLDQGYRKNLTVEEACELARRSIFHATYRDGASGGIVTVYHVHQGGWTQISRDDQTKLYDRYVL

Homo sapiens = species: Homo sapiens; test: To identify inhibition of the IFN signalling (Jak-Stat) pathway via expression of an eGFP reporter gene under the control of an IFN-stimulated response element (ISRE) containing MxA promoter.; type: functional; conditions: 30 µM
[7] = target: T4, Tyrosyl-tRNA synthetase, putative (Trypanosoma cruzi (strain CL Brener)) (UniProt Q4DSP6); test: Trypanosoma cruzi tyrosyl tRNA synthetase (TcYRS) _High Tyrosine SOP; type: functional; conditions: 30 µM; also: in the data most compounds retested in dose-response had high values
T4 sequence (whole entry): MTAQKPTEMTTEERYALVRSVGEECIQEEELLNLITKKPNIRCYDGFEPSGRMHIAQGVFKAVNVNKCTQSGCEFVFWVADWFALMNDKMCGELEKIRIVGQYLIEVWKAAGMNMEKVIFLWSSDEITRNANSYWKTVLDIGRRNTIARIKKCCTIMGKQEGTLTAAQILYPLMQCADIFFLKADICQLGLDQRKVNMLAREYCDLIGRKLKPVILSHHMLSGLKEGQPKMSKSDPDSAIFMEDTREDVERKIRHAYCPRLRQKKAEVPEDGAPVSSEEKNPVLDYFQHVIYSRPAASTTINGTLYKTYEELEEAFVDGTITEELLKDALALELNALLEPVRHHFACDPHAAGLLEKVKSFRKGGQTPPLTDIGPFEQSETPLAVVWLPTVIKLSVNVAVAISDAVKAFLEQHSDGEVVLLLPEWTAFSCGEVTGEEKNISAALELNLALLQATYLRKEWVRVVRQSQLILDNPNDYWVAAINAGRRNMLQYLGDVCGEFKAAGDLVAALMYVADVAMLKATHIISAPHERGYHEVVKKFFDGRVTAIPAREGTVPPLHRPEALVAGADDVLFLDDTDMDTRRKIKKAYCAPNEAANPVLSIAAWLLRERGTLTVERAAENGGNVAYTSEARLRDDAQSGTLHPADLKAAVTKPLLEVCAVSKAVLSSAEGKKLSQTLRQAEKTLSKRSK

[8] = target: T4, Tyrosyl-tRNA synthetase, putative (Trypanosoma cruzi (strain CL Brener)); test: Trypanosoma cruzi tyrosyl tRNA synthetase (TcYRS) SOP; type: functional; conditions: 30 µM
[9] = target: Chromo domain-containing protein 1 (Saccharomyces cerevisiae (strain ATCC 204508 / S288c) (Baker's yeast)) (UniProt P32657); test: ScCHD-1 Enzyme Inhibition Assay; type: functional; conditions: 30 µM; also: in the data most compounds retested in dose-response had high values
Chain of Chromo domain-containing protein 1 (Saccharomyces cerevisiae (strain ATCC 204508 / S288c) (Baker's yeast)) (P32657 whole entry, the tested form may be a part): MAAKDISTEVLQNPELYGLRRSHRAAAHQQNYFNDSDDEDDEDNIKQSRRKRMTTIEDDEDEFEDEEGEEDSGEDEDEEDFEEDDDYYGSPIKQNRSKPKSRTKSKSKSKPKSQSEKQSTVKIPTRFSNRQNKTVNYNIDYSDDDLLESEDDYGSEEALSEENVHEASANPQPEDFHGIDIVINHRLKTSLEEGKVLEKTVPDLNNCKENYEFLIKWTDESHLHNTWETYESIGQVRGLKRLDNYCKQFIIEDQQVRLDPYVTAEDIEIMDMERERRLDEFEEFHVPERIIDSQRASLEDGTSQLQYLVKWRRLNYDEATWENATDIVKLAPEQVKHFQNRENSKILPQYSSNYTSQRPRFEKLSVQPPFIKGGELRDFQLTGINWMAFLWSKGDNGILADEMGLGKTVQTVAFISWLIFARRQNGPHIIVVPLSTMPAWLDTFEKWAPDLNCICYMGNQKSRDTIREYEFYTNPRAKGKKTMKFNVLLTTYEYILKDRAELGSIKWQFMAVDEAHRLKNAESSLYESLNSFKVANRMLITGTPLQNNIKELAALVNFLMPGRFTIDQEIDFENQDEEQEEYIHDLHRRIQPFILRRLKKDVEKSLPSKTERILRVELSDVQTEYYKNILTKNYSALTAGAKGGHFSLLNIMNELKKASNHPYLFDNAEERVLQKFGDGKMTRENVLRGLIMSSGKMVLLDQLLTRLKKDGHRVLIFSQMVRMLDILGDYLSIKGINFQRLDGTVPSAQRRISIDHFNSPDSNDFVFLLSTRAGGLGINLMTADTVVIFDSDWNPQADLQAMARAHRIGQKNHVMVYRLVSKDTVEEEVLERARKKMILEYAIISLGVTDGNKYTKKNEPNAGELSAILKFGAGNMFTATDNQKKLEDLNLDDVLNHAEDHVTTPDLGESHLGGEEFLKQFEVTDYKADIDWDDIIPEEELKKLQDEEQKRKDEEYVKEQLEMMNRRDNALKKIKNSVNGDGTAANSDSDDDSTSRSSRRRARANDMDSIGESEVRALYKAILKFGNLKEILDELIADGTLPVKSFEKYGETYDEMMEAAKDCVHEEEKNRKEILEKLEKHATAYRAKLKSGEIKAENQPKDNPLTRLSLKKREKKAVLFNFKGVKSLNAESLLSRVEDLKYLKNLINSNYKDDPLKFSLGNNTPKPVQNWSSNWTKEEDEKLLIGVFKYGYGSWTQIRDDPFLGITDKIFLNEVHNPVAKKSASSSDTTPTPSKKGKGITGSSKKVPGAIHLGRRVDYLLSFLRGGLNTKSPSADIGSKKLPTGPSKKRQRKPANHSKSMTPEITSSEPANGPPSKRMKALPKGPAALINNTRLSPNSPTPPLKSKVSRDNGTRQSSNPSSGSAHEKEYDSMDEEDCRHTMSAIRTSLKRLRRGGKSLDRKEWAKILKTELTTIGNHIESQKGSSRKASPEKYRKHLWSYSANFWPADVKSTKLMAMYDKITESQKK

Chain of Protein translocase subunit SecA (Escherichia coli (strain K12)) (P10408 whole entry): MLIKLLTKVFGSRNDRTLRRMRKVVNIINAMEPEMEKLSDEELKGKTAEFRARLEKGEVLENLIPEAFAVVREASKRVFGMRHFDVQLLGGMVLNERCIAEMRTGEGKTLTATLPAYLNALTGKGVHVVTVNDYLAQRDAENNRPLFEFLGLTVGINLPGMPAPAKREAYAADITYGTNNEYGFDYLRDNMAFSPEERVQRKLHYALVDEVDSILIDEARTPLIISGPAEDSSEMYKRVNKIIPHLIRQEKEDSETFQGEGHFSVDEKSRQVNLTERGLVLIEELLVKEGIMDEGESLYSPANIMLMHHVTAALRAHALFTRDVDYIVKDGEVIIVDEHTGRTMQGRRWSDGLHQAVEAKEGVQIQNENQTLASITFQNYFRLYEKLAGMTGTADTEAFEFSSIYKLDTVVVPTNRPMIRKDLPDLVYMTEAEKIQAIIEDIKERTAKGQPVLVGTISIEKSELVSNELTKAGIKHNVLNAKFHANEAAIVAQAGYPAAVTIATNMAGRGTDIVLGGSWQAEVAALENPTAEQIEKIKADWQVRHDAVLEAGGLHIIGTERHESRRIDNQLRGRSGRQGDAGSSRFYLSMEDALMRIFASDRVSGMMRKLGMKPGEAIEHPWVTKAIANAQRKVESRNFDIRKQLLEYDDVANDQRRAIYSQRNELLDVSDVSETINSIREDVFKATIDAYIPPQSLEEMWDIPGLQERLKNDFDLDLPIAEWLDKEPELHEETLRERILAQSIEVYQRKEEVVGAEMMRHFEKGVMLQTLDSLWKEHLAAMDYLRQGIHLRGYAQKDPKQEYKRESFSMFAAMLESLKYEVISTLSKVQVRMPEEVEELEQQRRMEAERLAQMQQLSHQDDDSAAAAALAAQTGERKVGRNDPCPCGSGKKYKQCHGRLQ

| Structure (SMILES) | Percent Effect [1] | Percent Effect [2] | Percent Effect [3] | Percent Effect [4] | Percent Effect (Trypanosoma cruzi) | Percent Effect [5] | Percent Effect [6] | Percent Effect (Homo sapiens) | Percent Effect [7] | Percent Effect [8] | Percent Effect [9] |
| --- | --- | --- | --- | --- | --- | --- | --- | --- | --- | --- | --- |
| Cc1nn(C)c(Cl)c1C1CCCN1C(=O)c1cc[nH]n1 (configuration not stated) | -1.54% | 2.7% | -1.34% | 13.1% | 2.74% | -2% | 8.83% | -3.1% | 2.46% | 11.1% | -9.56% |
| Cc1nc(C)n(CC2CCCN2CCc2cccs2)n1 (configuration not stated) | -2.28% | 15.8% | 3.79% | -4.64% | 7.89% | -2.68% | 25.4% | 10.2% | 13.2% | -7.32% | -11.4% |
| CN1CC(=O)N(c2cccnc2)CC12CCN(C(=O)C1CCCCC1)C2 (configuration not stated) | 0.868% | 10.7% | 6.75% | 12.8% | -1.74% | -72.9% | 12.3% | 24% | 3.12% | 2.5% | -2.49% |
| CN1CCN(Cc2cn3c(n2)CN(Cc2cccnc2)CC3)CC1 | 5.16% | 16.2% | 12.3% | -13.1% | -7.14% | 2.23% | 5.72% | 16.3% | 1.08% | 10.3% | -4.09% |
| Cn1cccc1CN1CCC2(CCCN(C(=O)Cc3cccnc3)C2)C1 (configuration not stated) | -2.25% | 0% | -2.27% | -5.33% | -2.07% | -4.52% | 1.39% | 2.23% | -2.12% | -6.41% | -7.07% |
| Cc1cc(C)n(C2CCCN(C(=O)CCNS(C)(=O)=O)C2)n1 (configuration not stated) | 2.69% | -6.33% | -12.4% | -1.59% | -0.103% | 7.53% | 8.58% | 12.6% | 2.08% | 7.59% | -22.7% |
| Cn1cnc(S(=O)(=O)NCCN2CCCCCC2=O)c1Cl | -8.78% | 5.41% | -41.8% | 6.15% | -3.87% | -0.802% | 0.721% | 17.8% | -0.493% | -6.17% | -8.21% |
| C[C@H](O)CNC(=O)c1cnc(-c2ccccc2)nc1O | -3.97% | 10.8% | -6.61% | 24.9% | 4.83% | 19.1% | 11.7% | -5.82% | 2.65% | 17.1% | -9.28% |
| CCN1CCN(c2ncc(-c3cc(C)no3)c(-c3ccoc3C)n2)CC1 | -4.09% | 12.2% | 5% | 3.93% | 1.98% | -3.48% | 6.4% | -1.91% | 2.15% | 6.49% | -24.9% |
| Cc1cccc(OCCC(=O)N(C)CCC#N)c1C | -4.33% | 2.63% | 12.1% | 7.74% | -5.16% | -5.92% | 23.1% | 9.14% | 4.25% | 10.4% | -5.59% |
| CC(=O)NCCN1CCC(c2cccs2)CC1 | -3.79% | 5.48% | 4.81% | 1.43% | 6.27% | -1.36% | 17.9% | 3.79% | 2.15% | 10% | -6.86% |
| CN(C)C(=O)C1(CCCc2ccncc2)CCCN1 (configuration not stated) | -1.15% | 23% | -1.94% | -4.7% | 0% | -3.48% | 26.1% | 4.91% | 5.38% | 14.3% | -22.2% |
| O=C(c1nc(-c2ccc3cc[nH]c3c2)no1)N1CCCC1 | -4.98% | -12% | 2.17% | 2.62% | 5.11% | -3.7% | 11.7% | -6.53% | 0% | -2.56% | -3.18% |
| CC(C(=O)N1CCN(c2cnccn2)CC1)n1cncn1 (configuration not stated) | -0.0716% | 1.27% | 4.88% | 1.64% | -4% | 7.53% | 8.23% | 11.1% | 3.12% | 10.1% | -8.39% |
| CCc1nc(CN(C)C2CCN(Cc3cnc(C)cn3)C2)no1 (configuration not stated) | 0.722% | 27.9% | -1.25% | -16.7% | 5.38% | -3.42% | 15.5% | 26.6% | 8.37% | 21.5% | -17% |
| O=C(O)C1(Cc2ccccc2Cl)CCN(c2ncccc2F)CC1 | -0.132% | 5.41% | -2.78% | 5.67% | 1.54% | 1.91% | 19.5% | 7.74% | 6.88% | 2.44% | -3.4% |
| CN(C)C(=O)NC[C@H]1OC[C@@H]2CCN(Cc3ccoc3)C[C@@H]21 | 2.83% | 2.67% | 24.1% | -3.37% | -5.41% | -66.8% | 8.38% | 36.1% | 3.12% | 10% | -4.56% |
| COc1ccccc1C(O)CNC(=O)Nc1ncccc1C (configuration not stated) | -3.85% | 12.7% | 3.4% | -8.4% | 6.52% | 0% | 8.27% | 16.1% | 5.42% | 16.5% | -4.09% |
| CCn1c(C)nnc1CN(C)C1CCN(CCc2ccncc2)C1 (configuration not stated) | -2.2% | 20.8% | -0.899% | 1.88% | 1.47% | -3.16% | 9.62% | 13.3% | 11.4% | 30.6% | -19.1% |
| CCn1c(Cn2cncn2)nnc1C1CCN(Cc2ccncc2)CC1 | -5.1% | 5.41% | -3.24% | 1.13% | -0.489% | 2.73% | 4.72% | -4.54% | 9.68% | 21% | -2.94% |
| Cc1nn(C)cc1CNC(=O)c1cn(CCC2CCCCN2)nn1 (configuration not stated) | -3.59% | 2.67% | -4.65% | 9.99% | 9.64% | -1.04% | 20.9% | -18.7% | 6.01% | 16.1% | -3.7% |
| O=C(NCc1ccco1)[C@@H]1CCO[C@@H]2CCN(c3ccncn3)C[C@H]21 | 0.562% | 2.67% | 2.84% | 5.63% | -5.02% | -56.5% | 5.64% | 3.81% | 1.04% | -25% | -8.67% |
